The results in this text go back to PubChem BioAssay (NCATS).

Assay in all cases: Cytotoxic Profiling of Annotated Libraries Using Quantitative High-Throughput Screening (AID 1296008); note: nearly all actives have a fitted effect of over 60% in size
Conditions in all cases: Five cell lines viability, CellTiter-Glo ATP luminescence, 48-72 h; max response: hits give low values
(In ATP-based viability assays light output follows the ATP content of the culture.)

Test [1] concerns CRL-7250. The gist of the method:
(§1)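 Compounds were pin-transferred onto cells and incubated 48 or 72 hr at 37 degree Celsius, 95% humidity. CellTiter-Glo was added, plates sat 10 min at room temperature, then ATP-coupled luminescence was imaged as the viability read-out.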

The subject of test [2] is HEK293. In outline:
as §1

Test [3] relates to HaCat. The gist of the method: as §1
In test [4] the test system is KB-3-1. In outline:
as §1

Test [5] deals with NIH3T3. In outline: as §1

SMILES strings stand for the structures. “And” between values parts separate entries of the source, which are not always exact repeats. Identical values can stand only once. Results filed as inconclusive are left out. Unmarked numbers belong to inactive results. The source made the active and inactive calls. Calls come from the whole dose curve; as a rule, active = well fitted inhibition curve with a large enough effect; inconclusive = small, poorly fitted or top-dose-only effect; inactive = flat fitted curve, though single readings scatter.
% is set by controls: 0 for no effect and ±100 for the full control effect; potency is the fitted concentration of half-maximal effect.

Take `C/C=C/C=C/C=C/C(=O)O[C@@H]1C=C(CO)C(O)(C(=O)O)[C@@]2(C)CCCC(C)(C)[C@H]12` (stereo not given in full): the max response in test [1] is 2.37%; in test [4], 0.213%; in test [5] it was -2.73%. In addition, the compound was called inactive in test [2] and in test [3].
Consider `CC(NCc1ccc(OCc2cccc(F)c2)cc1)C(N)=O` (stereo not given), for which the compound was called inactive in test [1], in test [2], in test [3] and in test [5]. Besides, the max response in test [4] was 9.7%.
With `COC(=O)[C@@]1(C)CC[C@]2(C(=O)O[C@@H]3O[C@H](CO)[C@@H](O)[C@H](O)[C@H]3O)CC[C@]3(C)C(=CCC4[C@@]5(C)CC[C@H](O[C@@H]6O[C@H](C(=O)O)[C@@H](O)[C@H](O)[C@H]6O)C(C)(C)C5CC[C@]43C)[C@@H]2C1` (stereo not given in full), the max response in test [1] is -18.2%; in test [3], -2.02%; in test [4] it was -0.321%; in test [5], 2.66%. In addition, the compound was called inactive in test [2].
For the compound `O=C(c1ccccn1)c1cnn2c(-c3ccncc3)ccnc12`, the max response in test [1] is 3%; in test [4], -2.39%; in test [5], 1.02%. For the same compound, the compound was classed as inactive in test [2] and in test [3].
Regarding `CC(C)CC(=O)O[C@@H]1OC=C(CO[C@@H]2O[C@H](CO[C@@H]3O[C@H](CO)[C@@H](O)[C@H](O)[C@H]3O)[C@@H](O)[C@H](O)[C@H]2O)[C@H]2C[C@H](O)[C@@H](CO)[C@@H]12`, the results for the max response in test [1] and in test [5] were 4.5% and 0.598%, respectively. The compound was called inactive in test [2], in test [3] and in test [4].
Regarding `O=C(O)c1n[nH]c2c1C[C@H]1C[C@@H]21`, the max response in test [1] is -0.338%; in test [3], 2.24%; in test [4], 3.14%; in test [5], -3.9%. The call in test [2] was inactive.
With `CC1(CO)CC2C(O)C(=O)C3(CO)CC3(C)C2C1` (stereo not given), the figures for the max response in test [1] and in test [4] were -4.66% and 2.2%, respectively. The call in test [2], in test [3] and in test [5] was inactive.
`Nc1ccn([C@@H]2C(F)=C(CO)[C@@H](O)[C@H]2O)c(=O)n1`: in test [1], the max response was -25.3%. For the same compound, the Potency in test [2] is 920 nM (active) and 933 nM (active); in test [3], 18.4 µM (active); in test [4], 9.2 µM (active); in test [5], 4.61 µM (active) and 3.71 µM (active).
For the compound `CCCOc1ccn2c(C(C)=O)cc(-c3ccccc3S(C)(=O)=O)c2c1`, the outcome in test [1], in test [2] and in test [3] was inactive. Further, the max response is 3.55% in test [4] and -3.04% in test [5].
On to `C=C(C)C(=O)O[C@H]1C[C@@](C)(OC(C)=O)[C@@]2(O)CC[C@@](C)(O)[C@H](OC(C)=O)[C@@]23OC(=O)C(COC)=C13`, for which the max response in test [1] was 3.52%; in test [4], 6.06%. Also, the compound was called inactive in test [2], in test [3] and in test [5].
With `Cc1cc(O)c(C(C)C)cc1O[C@@H]1O[C@H](CO)[C@@H](O)[C@H](O)[C@H]1O`, the max response is -11.2% in test [1] and 1.36% in test [5]. In addition, the call in test [2], in test [3] and in test [4] was inactive.
As for `CC1CCC(=O)CC(O)C(O)CC(=O)O1` (stereo not given), the max response in test [1] was -5.97%; in test [3], 4.62%; in test [4], 5.19%. For the same compound, the compound was classed as inactive in test [2] and in test [5].
On to `O=C(c1ccc(NS(=O)(=O)c2cccc3cccnc23)cc1)N1CCN(CC2CC2)CC1`, for which the max response in test [1] was -4.28%; in test [4] it was -0.69%; in test [5] it was 0.212%. Besides, the result in test [2] and in test [3] was inactive.
For `CC1=CC[C@]2(C(=O)O[C@@H]3O[C@H](CO[C@@H]4O[C@H](CO)[C@@H](O[C@@H]5O[C@@H](C)[C@H](O)[C@@H](O)[C@H]5O)[C@H](O)[C@H]4O)[C@@H](O)[C@H](O)[C@H]3O)CC[C@]3(C)C(CCC4[C@@]5(C)C[C@@H](O)[C@H](O)[C@@](C)(CO)C5CC[C@]43C)C2C1C` (stereo not given in full), the max response in test [1] is -9.97%; in test [4] it was 0.857%. Further, the call in test [2], in test [3] and in test [5] was inactive.
For `C/C(=C/CO)CC[C@@H]1[C@@]2(C)CCC[C@](C)(C(=O)O)C2CC[C@@]1(C)O` (stereo not given in full), the figures for the max response in test [1], in test [4] and in test [5] were 2.67%, 3.08% and -1.08%, respectively. Moreover, the compound was called inactive in test [2] and in test [3].
Regarding `CC1(C)CCCC2(C)C3=C(C(=O)OC3O)C(O)CC12` (stereo not given), the max response in test [1] is -10.8%; in test [4] it was 2.72%. Moreover, the result in test [2], in test [3] and in test [5] was inactive.
As for `CO[C@@H]1COCC[C@@H]1N[C@@H]1CC[C@@](C(=O)N2CCc3ncc(C(F)(F)F)cc3C2)(C(C)C)C1`, the result in test [1], in test [2], in test [3] and in test [4] was inactive. Further, the max response in test [5] is -6.53%.
With `COC(=O)[C@]12C(=O)C(C)=C(O)[C@@]1(C)C(C)=CC1[C@@]34CC[C@@H](OC(C)=O)C(C)(C)C3[C@H](C[C@]12C)OC4=O` (stereo not given in full), the max response was 4.87% in test [1], -9.29% in test [3], 1.77% in test [4] and 4.25% in test [5]. Besides, the call in test [2] was inactive.
Take `C=C1[C@H]2[C@H](O[C@@H]3O[C@H](COC(=O)/C=C/c4cc(OC)c(O)c(OC)c4)[C@@H](O)[C@H](O)[C@H]3O)OC=C(C(=O)O)[C@H]2C[C@@H]1O`: the call in test [1], in test [2], in test [3] and in test [4] was inactive. The max response in test [5] was 4.54%.
Turning to `COc1cc(/C=C/C(=O)OC[C@H]2O[C@H](O[C@]3(CO)O[C@H](CO)[C@@H](O)[C@@H]3O)[C@H](O)[C@@H](O)[C@@H]2O)cc(OC)c1O`, the max response is 0.115% in test [1], -1.09% in test [4] and -20.7% in test [5]. Also, the compound was classed as inactive in test [2] and in test [3].
